Calls of active or inactive are those of the source. Rule for the calls: active = hit-call score of the fitted dose curve at least 0.9, where 1 is the maximum; inactive = score below 0.9.

Assay [1] can be described thus: ATG_GLI_CIS: Attagene CIS-FACTORIAL HepG2 Assay for human Zinc Finger Protein GLI1 (AID 2282945). To be noted: HepG2, Attagene cis-factorial reporter mRNA, GLI element; actives raise or lower the signal. In a few lines:
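HepG2 cells transiently transfected with cis-promoter multiplexed reporter units report endogenous transcription factor activity. After 24 h chemical exposure, reporter mRNA was quantified by RT-PCR, 6-FAM labelling, HpaI digestion and capillary electrophoresis, with bidirectional fitting against DMSO.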

Assay [2] is described as follows: ATG_GRE_CIS: Attagene CIS-FACTORIAL HepG2 Assay for human Glucocorticoid Response Elements (GRE) (AID 2282947). The settings on record: HepG2 GRE cis-reporter, Attagene multiplex mRNA; actives raise or lower the signal. A digest of the protocol: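 HepG2 cells transiently transfected with multiple cis-promoter reporter units measure endogenous TF activity; 24 h compound exposure. Reporter mRNA quantified by RT-PCR, FAM labelling, HpaI digestion and capillary electrophoresis; bidirectional fit vs DMSO baseline.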

Assay [3] in a line: ATG_ISRE_CIS: Attagene CIS-FACTORIAL HepG2 Assay for human Interferon Regulatory Factor 1 (IRF1) binding to an Interferon-Stimulated Response Element (ISRE) (AID 2282948). To be noted: HepG2 ISRE cis-reporter (Attagene), mRNA transcription readout; actives raise or lower the signal. In a few lines:
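Transfected HepG2 (multiple reporter transcription units, cis elements) dosed 24 h. RNA → oligo(dT) RT → PCR → 6-FAM primer extension → HpaI → CE. DMSO = negative control/baseline.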

A short description of assay [4]: ATG_M_32_CIS: Attagene CIS-FACTORIAL HepG2 Assay for M32 Transcription Factor (Internal Marker) (AID 2282949).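 Note: background control marker of the multiplexed CIS panel rather than a real target.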 The settings on record: HepG2 Attagene cis-factorial M32 reporter, mRNA; actives raise or lower the signal. A digest of the protocol: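 Internal background marker read-out: RT-PCR/capillary electrophoresis fluorescence of reporter transcripts from transiently transfected HepG2 cells after 24 h chemical exposure. Activity fitted bidirectionally relative to DMSO negative control.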

Assay [5] in a line: ATG_M_06_CIS: Attagene CIS-FACTORIAL HepG2 Assay for M06 Transcription Factor (Internal Marker) (AID 2282950). The settings on record: HepG2 Attagene CIS-FACTORIAL M06 internal marker reporter; actives raise or lower the signal. A digest of the protocol:
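Terse: HepG2, transient MRTU transfection (FuGene 6), 24 h dosing; total RNA, oligo(dT) RT, PCR, FAM label, HpaI cut, capillary electrophoresis; bidirectional fit vs DMSO baseline; background-control endpoint.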

Assay [6] addresses Hypoxia-inducible factor 1-alpha (Homo sapiens) (UniProt Q16665). As to the kind of experiment: ATG_HIF1a_CIS: Attagene CIS-FACTORIAL HepG2 Assay for human Hypoxia Inducible Factor 1 (HIF1A) (AID 2282951). To be noted: HepG2 Attagene cis-factorial HIF1a reporter transcription; actives raise or lower the signal. A digest of the protocol: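 Endogenous-TF cis reporter readout, human HepG2 cells, 24 h incubation; mRNA detected via RT-PCR and capillary electrophoresis fluorescence; DMSO-normalised bidirectional fitting.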

In assay [7] the target is Hepatocyte nuclear factor 6 (Homo sapiens) (UniProt Q9UBC0). Nature of the assay: ATG_HNF6_CIS: Attagene CIS-FACTORIAL HepG2 Assay for human Hepatocyte Nuclear Factor 6 (HNF6) (AID 2282952). The settings on record: HepG2 Attagene cis-factorial HNF6 reporter transcription; actives raise or lower the signal. A digest of the protocol: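 HepG2 cells transiently transfected with cis-element-driven multiplexed reporter units measuring endogenous transcription factor activity. After 24 h exposure, reporter mRNA quantified by RT-PCR, FAM-labelled fragments and capillary electrophoresis; bidirectional fitting versus DMSO.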
Sequence of Hepatocyte nuclear factor 6 (Homo sapiens) (Q9UBC0 whole entry, looked up, the tested form may be a part): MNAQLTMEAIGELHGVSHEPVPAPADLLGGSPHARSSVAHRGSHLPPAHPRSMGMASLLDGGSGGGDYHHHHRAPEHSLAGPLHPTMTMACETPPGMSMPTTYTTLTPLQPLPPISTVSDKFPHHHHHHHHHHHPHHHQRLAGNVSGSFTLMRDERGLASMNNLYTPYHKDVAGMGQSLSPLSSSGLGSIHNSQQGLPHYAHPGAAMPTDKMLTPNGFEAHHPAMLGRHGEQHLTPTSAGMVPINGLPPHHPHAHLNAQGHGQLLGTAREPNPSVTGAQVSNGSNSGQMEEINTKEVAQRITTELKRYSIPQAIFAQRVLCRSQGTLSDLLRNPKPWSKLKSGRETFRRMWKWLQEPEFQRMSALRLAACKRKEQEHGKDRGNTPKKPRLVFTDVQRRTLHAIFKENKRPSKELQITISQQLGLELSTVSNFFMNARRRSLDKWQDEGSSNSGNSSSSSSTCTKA

The target of assay [8] is Heat shock factor protein 1 (Homo sapiens) (UniProt Q00613). Nature of the assay: ATG_HSE_CIS: Attagene CIS-FACTORIAL HepG2 Assay for human Heat Shock Transcription Factor 1 (HSE) (AID 2282953). The settings on record: HepG2 HSE cis-reporter, Attagene RNA transcription; actives raise or lower the signal. In a few lines: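 Read-out: fluorescence of reporter-specific RT-PCR fragments separated by capillary electrophoresis. HepG2 carrying transfected cis-element reporter units; 24 h dosing; activity fitted in both directions relative to DMSO baseline.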
Sequence of Heat shock factor protein 1 (Homo sapiens) (Q00613 whole entry, looked up, the tested form may be a part): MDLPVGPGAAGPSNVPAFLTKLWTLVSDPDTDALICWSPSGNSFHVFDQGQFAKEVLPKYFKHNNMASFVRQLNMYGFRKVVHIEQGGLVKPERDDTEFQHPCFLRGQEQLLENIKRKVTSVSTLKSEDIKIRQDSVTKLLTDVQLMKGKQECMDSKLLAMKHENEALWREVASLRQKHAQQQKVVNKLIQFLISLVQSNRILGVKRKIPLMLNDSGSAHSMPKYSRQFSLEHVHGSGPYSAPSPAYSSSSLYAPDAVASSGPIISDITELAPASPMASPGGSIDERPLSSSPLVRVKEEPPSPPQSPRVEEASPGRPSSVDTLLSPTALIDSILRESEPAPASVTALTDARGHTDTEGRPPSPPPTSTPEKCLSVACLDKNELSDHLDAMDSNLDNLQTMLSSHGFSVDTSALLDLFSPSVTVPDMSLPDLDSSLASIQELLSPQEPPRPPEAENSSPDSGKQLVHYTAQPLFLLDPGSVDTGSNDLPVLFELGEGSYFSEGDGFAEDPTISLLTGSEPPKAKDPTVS

Assay [9] in a line: ATG_MRE_CIS: Attagene CIS-FACTORIAL HepG2 Assay for human Metal Responsive Element (MRE) (AID 2282954). The settings on record: HepG2 MRE cis-reporter transcription, Attagene multiplex; actives raise or lower the signal. A digest of the protocol:
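HepG2 cells transiently transfected with multiple cis-element reporter units measure endogenous MTF1-driven transcription. After 24 h compound exposure, reporter mRNA is quantified by RT-PCR with 6-FAM labelling, HpaI digestion and capillary electrophoresis; bidirectional fits versus DMSO.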

Assay [10] is described as follows: ATG_PBREM_CIS: Attagene CIS-FACTORIAL HepG2 Assay for human Phenobarbital-responsive Enhancer Module (PBREM) (AID 2282955). The settings on record: HepG2 PBREM cis-reporter, Attagene multiplexed transcription; actives raise or lower the signal. A digest of the protocol: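 Readout: reporter mRNA, fluorescent RT-PCR fragments separated by capillary electrophoresis. System: HepG2 transiently transfected with cis-regulated reporter units. Exposure: 24 h. Analysis: bidirectional, DMSO baseline.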

In assay [11] the target is Paired box protein Pax-6 (Homo sapiens) (UniProt P26367). As to the kind of experiment: ATG_Pax6_CIS: Attagene CIS-FACTORIAL HepG2 Assay for human Paired Box 6 (PAX6) (AID 2282956). The settings on record: HepG2 CIS-FACTORIAL PAX6 reporter transcription, RNA readout; actives raise or lower the signal. A digest of the protocol:
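Transient MRTU transfection of HepG2 → compound exposure 24 h → TriZol RNA, oligo(dT) RT → PCR, 6-FAM primer extension, HpaI cut → capillary electrophoresis; activity fitted both directions against DMSO.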

Assay [12] in a line: ATG_PXRE_CIS: Attagene CIS-FACTORIAL HepG2 Assay for human Pregnane X Receptor Element (PXRE) (AID 2282957). To be noted: HepG2 Attagene CIS-FACTORIAL PXRE reporter, mRNA; actives raise or lower the signal. A digest of the protocol: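 HepG2 cells transiently transfected with cis-element-driven multiplexed reporter units; after 24 h chemical exposure, reporter mRNA measured by RT-PCR, 6-FAM labelling, HpaI digestion and capillary electrophoresis. Bidirectional fitting relative to DMSO.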

A short description of assay [13]: ATG_PPRE_CIS: Attagene CIS-FACTORIAL HepG2 Assay for human Peroxisome Proliferator-activated Response Element (PPRE) (AID 2282958). To be noted: HepG2 PPRE cis-element reporter, Attagene transcription factor profiling; actives raise or lower the signal. A digest of the protocol: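 After human HepG2 hepatoma cells were transiently transfected with cis-promoter reporter constructs, they were exposed to test chemicals for 24 hours. Reporter RNA was then reverse-transcribed, PCR-amplified, FAM-labeled, HpaI-digested and quantified by capillary electrophoresis.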

Assay [14] in a line: ATG_RORE_CIS: Attagene CIS-FACTORIAL HepG2 Assay for human RAR-related Orphan Receptor Element (RORE) (AID 2282959). The settings on record: HepG2 Attagene cis-factorial RORE reporter, mRNA; actives raise or lower the signal. In a few lines: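 Measured here: transcript induction of a cis-regulated reporter in HepG2 cells transiently transfected via FuGene 6. After 24 h, RNA was processed by RT-PCR and fluorescent capillary electrophoresis; DMSO defined baseline activity.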

The nature of assay [15]: ATG_Sox_CIS: Attagene CIS-FACTORIAL HepG2 Assay for human SRY-box transcription factor (SOX) (AID 2282960). To be noted: HepG2 Attagene cis-factorial SOX reporter, mRNA; actives raise or lower the signal. A digest of the protocol: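 Using transiently transfected HepG2 cells, reporter transcription driven by cis elements was assessed 24 h after dosing. Signal was fluorescence of capillary-separated RT-PCR products, with DMSO defining baseline activity.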

Assay [16] concerns the target Transcription factor Sp1 (Homo sapiens) (UniProt P08047). As to the kind of experiment: ATG_Sp1_CIS: Attagene CIS-FACTORIAL HepG2 Assay for human Specificity Protein 1 (Sp1) (AID 2282961). The settings on record: HepG2 Sp1 cis-reporter transcription, actives raise or lower the signal. A digest of the protocol:
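After transient transfection of HepG2 cells with cis-promoter reporter units and 24 h chemical treatment, reporter transcripts were quantified by RT-PCR and capillary electrophoresis fluorescence. Gain- and loss-of-signal fitted against DMSO.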

A short description of assay [17]: ATG_SREBP_CIS: Attagene CIS-FACTORIAL HepG2 Assay for human Sterol Regulatory Element Binding (SREBP) (AID 2282962). To be noted: HepG2 Attagene cis-factorial SREBP reporter, mRNA; actives raise or lower the signal. In a few lines: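 Transfected HepG2 (cis-regulated reporter library, endogenous TFs) → compound 24 h → total RNA → oligo(dT) RT → reporter-specific PCR → FAM primer extension, HpaI cut → CE fluorescence. Fit bidirectional vs DMSO.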

For assay [18], the target named is Signal transducer and activator of transcription 3 (Homo sapiens) (UniProt P40763). Nature of the assay: ATG_STAT3_CIS: Attagene CIS-FACTORIAL HepG2 Assay for human Signal Transducer and Activator of Transcription 3 (STAT3) (AID 2282963). The settings on record: HepG2, Attagene cis-factorial STAT3 reporter transcription; actives raise or lower the signal. In a few lines: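 HepG2 cells transiently transfected with cis-element-driven multiple reporter transcription units; after 24 h chemical exposure, reporter mRNA measured by RT-PCR, 6-FAM primer-extension labelling, HpaI digestion and capillary electrophoresis. Bidirectional fitting versus DMSO baseline.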
Sequence of Signal transducer and activator of transcription 3 (Homo sapiens) (P40763 whole entry, looked up): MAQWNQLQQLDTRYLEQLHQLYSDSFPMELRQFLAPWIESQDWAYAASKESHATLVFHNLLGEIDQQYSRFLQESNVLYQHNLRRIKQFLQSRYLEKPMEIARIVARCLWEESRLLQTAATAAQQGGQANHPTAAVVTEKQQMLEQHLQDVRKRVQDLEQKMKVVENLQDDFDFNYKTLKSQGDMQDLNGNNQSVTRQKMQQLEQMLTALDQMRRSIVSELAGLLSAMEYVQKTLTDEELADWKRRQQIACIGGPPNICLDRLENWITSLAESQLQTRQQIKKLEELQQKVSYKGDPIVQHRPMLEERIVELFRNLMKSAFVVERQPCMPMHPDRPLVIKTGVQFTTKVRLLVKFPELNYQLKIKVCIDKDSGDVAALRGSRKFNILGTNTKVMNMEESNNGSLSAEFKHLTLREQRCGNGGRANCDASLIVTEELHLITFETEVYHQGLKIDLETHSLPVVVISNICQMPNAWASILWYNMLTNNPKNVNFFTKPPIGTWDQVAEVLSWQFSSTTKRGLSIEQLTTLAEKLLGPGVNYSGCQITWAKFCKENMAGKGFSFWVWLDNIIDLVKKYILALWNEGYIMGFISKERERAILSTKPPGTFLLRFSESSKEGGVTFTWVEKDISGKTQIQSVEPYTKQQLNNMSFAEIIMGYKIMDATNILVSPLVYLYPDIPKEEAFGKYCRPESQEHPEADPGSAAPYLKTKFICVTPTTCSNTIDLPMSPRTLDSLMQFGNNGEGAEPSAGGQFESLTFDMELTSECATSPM

Assay [19] is described as follows: ATG_TA_CIS: Attagene CIS-FACTORIAL HepG2 Assay for human TA Basal Promoter (AID 2282964). The settings on record: HepG2 Attagene CIS-factorial TA basal promoter reporter; actives raise or lower the signal. A digest of the protocol:
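Transfected HepG2, 24 h compound exposure; RNA → RT-PCR → FAM primer extension → HpaI cut → CE fluorescence. Gain/loss-of-signal fitted against DMSO negative control. Background-control readout.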

Assay [20] can be described thus: ATG_TCF_b_cat_CIS: Attagene CIS-FACTORIAL HepG2 Assay for human T-Cell-Factor with beta-catenin (TCF/b-cat) (AID 2282965). To be noted: HepG2 TCF/beta-catenin cis-reporter transcription, actives raise or lower the signal. A digest of the protocol: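 HepG2 cells transiently transfected with multiple cis-promoter-regulated reporter transcription units, so endogenous transcription factor activity is measured. Reporter mRNA read 24 hours after dosing by RT-PCR, fluorescent labelling and capillary electrophoresis; bidirectional fitting against DMSO.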

Sequence of Hypoxia-inducible factor 1-alpha (Homo sapiens) (Q16665 whole entry, looked up): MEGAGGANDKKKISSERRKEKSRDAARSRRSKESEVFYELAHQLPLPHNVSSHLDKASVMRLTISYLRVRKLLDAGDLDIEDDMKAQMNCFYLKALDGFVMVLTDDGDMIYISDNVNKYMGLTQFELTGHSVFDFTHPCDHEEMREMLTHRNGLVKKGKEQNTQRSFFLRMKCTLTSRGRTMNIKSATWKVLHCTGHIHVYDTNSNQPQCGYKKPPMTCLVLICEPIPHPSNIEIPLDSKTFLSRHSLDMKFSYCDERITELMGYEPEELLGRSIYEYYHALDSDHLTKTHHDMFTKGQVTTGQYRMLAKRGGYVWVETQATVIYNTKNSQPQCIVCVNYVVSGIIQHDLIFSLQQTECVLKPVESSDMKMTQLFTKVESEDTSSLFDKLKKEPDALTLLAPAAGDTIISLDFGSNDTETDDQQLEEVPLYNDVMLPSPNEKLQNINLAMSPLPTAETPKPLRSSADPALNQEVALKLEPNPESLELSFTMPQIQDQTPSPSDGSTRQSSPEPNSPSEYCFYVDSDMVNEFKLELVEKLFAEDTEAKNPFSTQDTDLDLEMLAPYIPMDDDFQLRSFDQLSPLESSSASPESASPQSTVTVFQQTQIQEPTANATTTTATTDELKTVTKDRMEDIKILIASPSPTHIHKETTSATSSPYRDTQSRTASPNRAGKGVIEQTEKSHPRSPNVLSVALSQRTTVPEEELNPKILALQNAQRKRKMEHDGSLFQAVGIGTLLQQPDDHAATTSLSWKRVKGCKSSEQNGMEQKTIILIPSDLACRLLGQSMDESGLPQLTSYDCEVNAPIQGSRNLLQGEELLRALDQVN
Sequence of Transcription factor Sp1 (Homo sapiens) (P08047 whole entry, looked up): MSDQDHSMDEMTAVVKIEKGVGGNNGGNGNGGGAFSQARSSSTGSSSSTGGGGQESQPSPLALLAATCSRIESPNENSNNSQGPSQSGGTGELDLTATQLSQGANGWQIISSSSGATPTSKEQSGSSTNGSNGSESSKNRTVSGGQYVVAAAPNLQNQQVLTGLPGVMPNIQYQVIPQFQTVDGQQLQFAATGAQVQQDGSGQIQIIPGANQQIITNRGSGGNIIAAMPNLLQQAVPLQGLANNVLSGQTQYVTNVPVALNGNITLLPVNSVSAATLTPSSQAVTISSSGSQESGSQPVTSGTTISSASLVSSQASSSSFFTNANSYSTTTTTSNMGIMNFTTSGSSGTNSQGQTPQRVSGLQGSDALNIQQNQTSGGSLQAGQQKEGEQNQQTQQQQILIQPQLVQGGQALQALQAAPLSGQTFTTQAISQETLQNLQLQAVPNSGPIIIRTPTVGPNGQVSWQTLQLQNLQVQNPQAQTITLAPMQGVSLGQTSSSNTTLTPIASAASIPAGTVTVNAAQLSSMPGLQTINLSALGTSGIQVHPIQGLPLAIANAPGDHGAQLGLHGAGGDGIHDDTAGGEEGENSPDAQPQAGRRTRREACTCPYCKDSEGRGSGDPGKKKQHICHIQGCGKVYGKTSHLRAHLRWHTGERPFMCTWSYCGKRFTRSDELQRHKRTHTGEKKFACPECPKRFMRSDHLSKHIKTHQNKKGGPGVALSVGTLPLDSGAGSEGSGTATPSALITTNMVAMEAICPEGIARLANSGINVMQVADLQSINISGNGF
Sequence of Paired box protein Pax-6 (Homo sapiens) (P26367 whole entry, looked up): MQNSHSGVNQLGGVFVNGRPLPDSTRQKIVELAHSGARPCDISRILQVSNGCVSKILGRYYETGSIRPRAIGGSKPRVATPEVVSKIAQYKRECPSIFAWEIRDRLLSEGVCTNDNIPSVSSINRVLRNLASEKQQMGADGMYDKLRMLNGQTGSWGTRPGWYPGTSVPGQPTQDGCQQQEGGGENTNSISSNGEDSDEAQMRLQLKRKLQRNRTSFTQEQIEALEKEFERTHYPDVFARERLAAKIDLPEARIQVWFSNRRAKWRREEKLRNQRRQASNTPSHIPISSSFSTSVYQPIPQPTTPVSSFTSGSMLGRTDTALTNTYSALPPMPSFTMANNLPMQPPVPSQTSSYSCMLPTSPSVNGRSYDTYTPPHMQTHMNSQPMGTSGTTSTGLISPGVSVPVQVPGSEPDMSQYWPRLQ

In general, AC50 refers to the concentration giving half of the maximal activity seen. `CC1(c2ccc(Oc3ccccc3)cc2)OC(=O)N(Nc2ccccc2)C1=O` (stereo not given): the result in [1], in assay [2], in assay [3], in [4], in assay [5] and in assay [6] was inactive. The outcome in assay [7], in assay [8], in [9], in assay [10], in assay [11] and in [14] was inactive. The result in [15], in [16], in assay [17], in assay [18], in assay [19] and in assay [20] was inactive. Moreover, the AC50 in assay [12] was 2.24 µM (active); in assay [13], 1.21 µM (active).
On to `CCc1ccc(C(=O)NN(C(=O)c2cc(C)cc(C)c2)C(C)(C)C)cc1`, for which the outcome in [1], in [2], in assay [3], in [4], in [5] and in assay [6] was inactive. Also, the molecule was called inactive in assay [7], in assay [8], in [10], in assay [11], in assay [13] and in assay [14]. In addition, the molecule was classed as inactive in assay [15], in assay [16], in [17], in assay [18], in [19] and in assay [20]. Also, the values for the AC50 in assay [9] and in [12] were 18.2 µM (active) and 1.28 µM (active), respectively.
Turning to `[2H]C1([2H])[n+]2ccccc2-c2cccc[n+]2C1([2H])[2H]`, the molecule was called inactive in assay [1], in assay [2], in [3], in [4], in [5] and in assay [6]. The molecule was classed as inactive in assay [7], in assay [8], in assay [9], in assay [10], in [11] and in assay [13]. Moreover, the molecule was classed as inactive in assay [14], in assay [15], in [16], in assay [18], in assay [19] and in assay [20]. Moreover, the results for the AC50 in [12] and in [17] were 18.6 µM (active) and 13.3 µM (active), respectively.

These data come from PubChem BioAssay (EPA / NIEHS).
